High-throughput results: PubChem BioAssay, The Scripps Research Institute Molecular Screening Center
MBD2 DNA inh: inhibitors of human MBD2 binding to methylated oligonucleotide. TR-FRET. inhibition, % at 4.4 µM. 0.31% of 370,000 active; in the data active means inhibition above about 13%
Target sequence (Q9UBB5 whole entry, looked up): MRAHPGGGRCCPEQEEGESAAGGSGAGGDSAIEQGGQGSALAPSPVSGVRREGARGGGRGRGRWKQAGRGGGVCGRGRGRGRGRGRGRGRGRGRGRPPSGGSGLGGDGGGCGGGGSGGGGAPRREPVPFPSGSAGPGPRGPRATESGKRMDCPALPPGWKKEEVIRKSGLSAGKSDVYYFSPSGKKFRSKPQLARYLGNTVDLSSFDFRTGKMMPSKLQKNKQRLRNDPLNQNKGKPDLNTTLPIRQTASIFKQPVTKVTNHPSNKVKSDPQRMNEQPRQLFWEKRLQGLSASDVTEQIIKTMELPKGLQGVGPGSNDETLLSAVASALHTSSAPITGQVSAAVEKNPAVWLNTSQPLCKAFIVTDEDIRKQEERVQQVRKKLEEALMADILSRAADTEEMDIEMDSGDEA
UHRF1 MBD2 ctr: human UHRF1 methylated DNA binding inhibitors. Q96T88. UHRF1 binding to methylated oligo, TR-FRET. inhibition, % at 4.4 µM. 0.75% of 370,000 active; in the data active means inhibition above about 21%;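 further: UHRF1 SRA domain binding a hemimethylated CpG hairpin DNA probe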
PLC-gamma1 inh: blocks human PLC-gamma1 enzyme activity; P19174; purified PLC-gamma1, fluorogenic substrate, fluorescence; inhibition, % at 12.2 µM; 0.84% of 370,000 active; AID 720700
PLCb3 inh: inhibitors of human phospholipase C beta3. Q01970. Purified PLC-beta3, fluorogenic substrate, fluorescence. inhibition, % at 12.2 µM. 0.18% of 370,000 active; in the data active means inhibition above about 11%
LEDGF integ inh: blocks HIV-1 LEDGF/p75-dependent DNA integration; TR-FRET IN-LEDGF/p75 DNA integration, Eu/Cy5; inhibition, % at 3.7 µM; 0.64% of 370,000 active; AID 743269;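 active means inhibition above the screen-wide mean plus 3 SD, cut at about 13% in these data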;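 further: signal is the Cy5 over europium emission ratio at 671 and 618 nm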
PLCg1 ctr: inhibits human PLC-gamma1 in PLC-beta3 counter-screen. shares compounds with PLC-gamma1 inh. purified PLC-gamma1, fluorogenic substrate, fluorescence. inhibition, % at 12.3 µM. 3.1% of 3,300 active
PLCb3 confirm: human PLC-beta3 inhibition, confirmation; shares compounds with PLC-gamma1 inh; purified PLC-beta3, fluorogenic substrate fluorescence; inhibition, % at 12.3 µM; 1% of 3,300 active; in the data active means inhibition above about 11%
Of the large screens only hits and unclear results are named; the others gave an inactive call (follow-up assays come after a bar, where shown). A selection: hits, their analogues and other compounds. The true share with any hit is near 2.3%. Unless noted, no stated cut-off is given here; in the data, active means inhibition above about 9.5%; inactive means the rest.

CCOc1ccccc1Nc1nc(N)nc(CN(C)C2CCCCC2)n1	PLCb3 inh 12.3 | PLCg1 ctr inactive | PLCb3 confirm inactive
Cn1c(=O)c2c(nc(NCc3cccnc3)n2Cc2cccc(C(F)(F)F)c2)n(C)c1=O	PLC-gamma1 inh 12.0 | PLCg1 ctr inactive | PLCb3 confirm inactive
Cc1cc(C)nc(Nc2nc3ccccc3[nH]2)n1	PLC-gamma1 inh 13 | PLCg1 ctr inactive | PLCb3 confirm inactive
COc1cccc(NC(=O)CN(c2ccc(C)cc2)S(=O)(=O)c2c(C)nn(C)c2C)c1	PLCb3 inh 12 | PLCg1 ctr inactive | PLCb3 confirm inactive
COC(=O)[C@H](CC(C)C)N(CCCc1cn(Cc2ccc(C)cc2)nn1)S(=O)(=O)c1ccc(F)cc1Br	none
CCNC(=S)N/N=C/c1ccc(OCC(=O)Nc2ccc(OC)cc2)c(OC)c1	PLC-gamma1 inh 15.6, PLCb3 inh 16.7 | PLCg1 ctr inactive | PLCb3 confirm inactive
O=C(N1CCOCC1)N1CCN(Cc2ccccc2)CC1	PLC-gamma1 inh 10.2 | PLCg1 ctr inactive | PLCb3 confirm inactive
CC(OC(=O)CCCCCN=C1NS(=O)(=O)c2ccccc21)C(=O)Nc1cc(Cl)cc(Cl)c1 (centres undefined)	PLC-gamma1 inh 9.7 | PLCg1 ctr inactive | PLCb3 confirm inactive
CC(C)NC(=O)CC1C(=O)N(Cc2ccccc2)C(C)c2nc3ccccc3n21 (centres undefined)	PLC-gamma1 inh 13 | PLCg1 ctr inactive | PLCb3 confirm inactive
CN(C1=C(NC(=O)c2ccc(Cl)cc2)C(=O)c2ccccc2C1=O)c1ccccc1	PLC-gamma1 inh 12.3 | PLCg1 ctr inactive | PLCb3 confirm inactive
O=C(Nc1ccc(Cl)cc1)OC1CCC12CCC(c1ccccc1)CC2 (centres undefined)	none
COc1cccc(N2CCN(CC(=O)NCc3cccc(OC)c3OC)CC2)c1	none
O=C(Nc1nc2ccccc2s1)c1cnccn1	none
CCn1c2ccccc2c2cc(NC(=O)CSc3nnc(-c4cccc(F)c4)o3)ccc21	PLC-gamma1 inh 12.6 | PLCg1 ctr inactive | PLCb3 confirm inactive
Cc1ccc(CNC(=O)O[C@H]2CC[C@@]34CCCN3C(=O)CCC[C@H]4[C@H]2C)cc1	none
O=C1C=C(NCc2ccc(Cl)cc2)CC(c2ccco2)C1 (centres undefined)	PLC-gamma1 inh 10.7 | PLCg1 ctr inactive | PLCb3 confirm inactive
CN1CCC(NCCC(c2ccc(F)cc2)c2ccc(Cl)cc2)CC1 (centres undefined)	PLC-gamma1 inh 10 | PLCg1 ctr inactive | PLCb3 confirm inactive
COc1cc(C(=O)N2CCCCC2c2cc(C(=O)NC(C)C)no2)cc(OC)c1C (centres undefined)	PLC-gamma1 inh 13.4 | PLCg1 ctr inactive | PLCb3 confirm inactive
O=C1C(NC(=O)N2c3ccccc3C=Cc3ccccc32)CCCCN1Cc1cccc(Cl)c1 (centres undefined)	none
COc1ccccc1C(=O)COC(=O)c1cccc(S(=O)(=O)N2CCCC2)c1	none
COC(=O)[C@]12C[C@H](CC(=O)NCc3ccccc3)C(=O)N(Cc3cccc4ccccc34)C1=C[C@H](C1CCCC1)O[C@@H]2C	none
CCn1c(CNC(=O)COc2ccc(C(C)C)cc2)nnc1SCC(=O)Nc1cc(F)ccc1C	PLC-gamma1 inh 10.3 | PLCg1 ctr inactive | PLCb3 confirm inactive
Cc1ccc(-c2cc(-c3ccccc3)[nH]c(=S)c2C#N)cc1	none
CCN1C(=O)CSC1=NC12CC3CC(CC(C3)C1)C2	none
O=C(CSc1ncn[nH]1)Nc1ccc2c(c1)CCC2	PLCb3 inh 13 | PLCg1 ctr inactive | PLCb3 confirm inactive
CCOC(=O)c1cccc(S(=O)(=O)N2CCCC2)c1	PLC-gamma1 inh 10 | PLCg1 ctr inactive | PLCb3 confirm inactive
O=C(NCc1ccccc1)C1=C[C@H](c2ccc(C(F)(F)F)cc2)C[C@H](OCc2ccc(CO)cc2)O1	PLCb3 inh 14 | PLCg1 ctr inactive | PLCb3 confirm inactive
CC(C)C[C@H](NC(C)(C)C(=O)NC1CCCCC1)C(=O)NCCc1c[nH]c2ccccc12	none
CN(CCOC(=O)c1cc2ccccc2o1)C1CN(Cc2cn(Cc3ccccc3F)nn2)S(=O)(=O)C1 (centres undefined)	none
S=C(Cc1ccc(-c2ccccc2)cc1)N1CCOCC1	PLC-gamma1 inh 9.9 | PLCg1 ctr inactive | PLCb3 confirm inactive
Cc1ccc(S(=O)(=O)Nc2ccc3c(c2)CCC3)cc1C	PLC-gamma1 inh 13 | PLCg1 ctr inactive | PLCb3 confirm inactive
C[C@@H]1CN([C@H](C)CO)C(=O)CCCn2nncc2CO[C@H]1CN(C)C(=O)Nc1cccc(Oc2ccccn2)c1	PLC-gamma1 inh 9.7 | PLCg1 ctr inactive | PLCb3 confirm inactive
Cc1cc(C(=O)O[C@@H]2CCC[C@]3(C(=O)N(Cc4ccccc4)c4ccccc43)[C@H]2NC(=O)CCc2ccccc2)no1	none
CCCS(=O)(=O)NC(=O)C1(C)CCN(C(=O)c2cc(C)on2)C1 (centres undefined)	PLC-gamma1 inh 9.5 | PLCg1 ctr inactive | PLCb3 confirm inactive
CCOc1cc(/C=N/NC(=O)N/N=C/c2ccc(O)c(OCC)c2)ccc1O	PLCb3 inh 13 | PLCg1 ctr inactive | PLCb3 confirm inactive
O=C(N/N=C/c1cccnc1)c1ccc([N+](=O)[O-])cc1	PLC-gamma1 inh 16 | PLCg1 ctr inactive | PLCb3 confirm inactive
CCOC(=O)c1ccc(NC(=O)N2CCN(S(C)(=O)=O)CC2)cc1	PLC-gamma1 inh 12.1 | PLCg1 ctr inactive | PLCb3 confirm inactive
COc1ccc(S[C@]2(C(=O)N3CCOCC3)CC(=O)N(C(=O)CCc3ccccc3)[C@@H]2c2ccc(OC)cc2)cc1	none
CCN(CC)CCCNC(=O)c1cn(CC)c2ccc(S(=O)(=O)N3CCc4ccccc4C3)cc2c1=O	none
COc1ccc(C(=O)OCC(=O)Nc2c(C)n(C)n(-c3ccccc3)c2=O)cc1	PLC-gamma1 inh 12 | PLCg1 ctr inactive | PLCb3 confirm inactive
CC1(C)CC2(OC2c2ccccc2)C(=O)c2ccccc21 (centres undefined)	none
O=C(NC1CCCCN(Cc2cccc(F)c2)C1=O)c1cccc(F)c1 (centres undefined)	none
CCOc1ccc(-n2c(SCC(=O)Nc3cccc4ccccc34)nnc2-c2ccncc2)cc1	none
[O-]C1=N/[N+](=C/c2ccccc2Cl)CC1	PLC-gamma1 inh 11 | PLCg1 ctr inactive | PLCb3 confirm inactive
O=C(Nc1ccc(F)c(Cl)c1)c1nsc(Cl)c1Cl	PLC-gamma1 inh 11 | PLCg1 ctr inactive | PLCb3 confirm inactive
COc1ccc(OC)c(S(=O)(=O)N2CCCCC2C(=O)N2CCN(c3ccc(F)cc3)CC2)c1 (centres undefined)	none
CCCNC(=O)c1cc(C2CCCCN2C(=O)c2cc(OC)c(C)c(OC)c2)on1 (centres undefined)	none
CCN(C(=O)Cn1cnc2c(nc3n2CCCCC3)c1=O)c1cccc(Cl)c1	PLC-gamma1 inh 11.7 | PLCg1 ctr inactive | PLCb3 confirm inactive
COc1ccc(CSc2nc3ccccc3[nH]2)cc1	none
CC(=O)Nc1ccc(S(=O)(=O)Nc2nc3ccccc3nc2Nc2cccc(O)c2)cc1	none
CC(C)NC(=O)CCc1nnc(Cc2cccc(C(F)(F)F)c2)o1	none
COC(=O)[C@@H]1C[C@@]2(c3ccccc3)c3ccccc3N(S(=O)(=O)c3ccccc3)[C@H]2N1C(=O)CNC1CCCCC1	none
Cc1ccc(OCC(=O)OCc2c(C)noc2C)cc1C	PLC-gamma1 inh 15 | PLCg1 ctr inactive | PLCb3 confirm inactive
